Bioassay records deposited in PubChem BioAssay by National Center for Advancing Translational Sciences (NCATS).
IMPase cell inh: membrane-permeable compound that blocks inositol monophosphatase; P97697; CHO-M1 cells, IP1 accumulation, HTRF TR-FRET ratio; inhibition (IP1 accumulation), % at 46.1 µM; 120,000 tested, under 10 active; AID 901; active = well fitted curve in the direction sought with a large enough effect in the signal ratio, not every such curve was filed as active; inconclusive = small, poorly fitted or top-dose-only effect, or a change in a side signal; inactive = no such curve, though single readings can be large or run the other way; the % refers to the signal ratio;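 also: cells stimulated with carbachol in lithium chloride buffer; plate controls were DMSO basal wells for no effect and reference inhibitor wells for full effect; higher means more IMPase inhibition seen as more IP1 and lower FRET ratio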
Target sequence (P97697 whole entry, looked up): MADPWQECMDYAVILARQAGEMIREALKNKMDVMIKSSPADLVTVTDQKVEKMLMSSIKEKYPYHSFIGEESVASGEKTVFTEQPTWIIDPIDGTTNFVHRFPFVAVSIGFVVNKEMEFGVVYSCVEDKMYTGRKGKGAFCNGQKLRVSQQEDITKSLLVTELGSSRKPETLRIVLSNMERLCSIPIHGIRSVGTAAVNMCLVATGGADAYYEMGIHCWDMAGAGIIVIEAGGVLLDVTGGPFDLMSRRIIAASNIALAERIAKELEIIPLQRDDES
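CHO-M1 cells (CHO stably expressing M1 receptor), compound up to 46 uM final, stimulated with carbachol (50 uM as added) in buffer with 50mM LiCl, pH 7.4, 30 min at 37C. Cytosolic IP1 read by TR-FRET; AC50 from Hill fits.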
HTT cytoprotect: protects HTT-Q103 PC12 cells, measured by ATP | Potency, µM (doses to about 56.4 µM), without a hit: cytoprotection (ATP increase), most hits filed as activators | 230,000 compounds, 0.14% hits | PC12 HTT-Q103 induced, cytoprotection, ATP luminescence, 40 h; also: potency is read from the fitted curve at half-maximal effect; % of control where 0% means no effect; nearly all actives have a fitted effect of over 45% in size
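Readout: ATPlite luminescence (ATP level). Model: stable PC12, inducible Htt exon1 Q103-GFP. Inducer: tebufenozide, 100 nM final. Compounds: dose series. No G418 in medium.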
HTT aggregate: reduces HttQ103-GFP aggregates in PC12 cells; PC12 HttQ103-GFP aggregates, Acumen cytometry, 40 h; Potency, µM (titrated, usually from 46.1 µM), without a hit: at the top dose activity change, negative = inhibition, hits mostly inhibitors; 220,000 compounds, 1.1% hits; also: potency is read from the fitted curve at half-maximal effect; % is scaled to controls: 0 for no effect and ±100 for the full control effect; nearly all actives have a fitted effect of over 60% in size
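Steps: seed 1500 PC12 HTTQ103-GFP cells/well; add tebufenozide, 100 nM final; add compound titration; add ATPLite reagent; quantify GFP aggregates by laser scanning cytometry.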
NPSR antag: blocks cAMP signaling of the human neuropeptide S receptor | 220,000 compounds, 1% hits | CHO-NPSR cells, cAMP TR-FRET, antagonist mode | Potency, µM (highest dose often 38.3 µM), for the others: at the highest dose activity change, negative = inhibition, hits mostly inhibitors; also: potency is read from the fitted curve at half-maximal effect; % is scaled to controls: 0 for no effect and ±100 for the full control effect; nearly all actives have a fitted effect of over 50% in size
Target sequence (Q6W5P4 whole entry, looked up): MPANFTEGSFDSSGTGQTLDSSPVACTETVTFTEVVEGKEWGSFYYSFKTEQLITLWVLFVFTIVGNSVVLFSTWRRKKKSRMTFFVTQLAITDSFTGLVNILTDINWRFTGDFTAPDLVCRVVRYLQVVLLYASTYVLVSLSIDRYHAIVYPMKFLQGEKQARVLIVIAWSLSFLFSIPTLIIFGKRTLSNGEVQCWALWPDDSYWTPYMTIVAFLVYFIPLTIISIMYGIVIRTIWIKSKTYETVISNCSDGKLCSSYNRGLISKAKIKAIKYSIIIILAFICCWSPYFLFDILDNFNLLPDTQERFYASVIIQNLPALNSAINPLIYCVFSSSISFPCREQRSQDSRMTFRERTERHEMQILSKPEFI
PNC inhibitor: inhibitors of perinucleolar compartment assembly; 140,000 compounds, 3.1% hits; activity change (PNC), negative = inhibition, % at 10 µM; PC3M PTB-GFP, PNC prevalence imaging, 16 h; hits give low values;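 active = readout at or below -70, meaning at least 70% loss of cells showing the perinucleolar compartment, a nuclear body marking cancer cells; inconclusive = readout between -30 and a set limit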;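 also: plate controls were DMSO wells for no effect and camptothecin positive control wells for full effect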
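Read-out is percentage of cells bearing a perinucleolar compartment, from automated 20x imaging of fixed, Hoechst-stained PC3M PTB-GFP cells. Cells were seeded 4 h, then exposed 16 h to compound (23 nl of library stock) in duplicate plates.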
IMPase Li cell: IMPase inhibition in cells with lithium potentiation; CHO-M1 cells, IP1 TR-FRET (IP-One), carbachol + lithium; Potency, µM (top dose mostly 59.4 µM), for the others: top-dose activity, negative = IMPase inhibition, actives largely listed as inhibitors; 210,000 compounds, 0.35% hits;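 also: IP1 builds up when IMPase is blocked and the TR-FRET signal falls; potency is read from the fitted curve at half-maximal effect; plate controls were basal vehicle for no effect and high inhibitor control for full effect; nearly all actives have a fitted effect of over 50% in size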
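Concentration–response in CHO-M1 cells, lithium-potentiated; 30 min at 37C. IP1 detected by competitive TR-FRET after 10 min lysis at RT. Hill-fitted AC50.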
Numbers without * were called inactive; [ ] = dose if it differs, or a comment. A selection: hits, their analogues and other compounds. The true share with any hit is near 3.4%. Unless noted, calls follow the shape of the dose curve; as a rule, active = well fitted curve in the direction sought with a large enough effect; inconclusive = small, poorly fitted or top-dose-only effect, or another doubt; inactive = no such curve, though single readings can be large; an effect the other way counts as inactive or inconclusive.

What do the screens show for `CCCC(=O)N1CCN(c2ccc(NC(=O)c3ccc([N+](=O)[O-])o3)cc2)CC1`?
HTT cytoprotect: -72.9%; HTT aggregate: 22.4µM*; NPSR antag: 7.94µM*; IMPase Li cell: -14.3%

Results for Cc1ccc(S(=O)(=O)N(C)Cc2ccc(-c3nnco3)cc2)cc1 ?
IMPase cell inh: 4.6; HTT cytoprotect: -8.4%; HTT aggregate: -10.4%; NPSR antag: -9.2%[46.1 µM]; PNC inhibitor: 63.8; IMPase Li cell: -1.7%[38.3 µM]

How did COc1ccccc1Oc1c(C)oc2c(CN3CCN(C)CC3)c(O)ccc2c1=O do in these assays?
IMPase cell inh: -10.3; HTT cytoprotect: -17.3%; HTT aggregate: 11.4%; NPSR antag: 6.3%[46.1 µM]; PNC inhibitor: -2.1; IMPase Li cell: -17.8%[38.3 µM]

Results for COC(=O)c1ccc(Oc2c(C)oc3c(CN4CCN(C)CC4)c(O)ccc3c2=O)cc1 ?
IMPase cell inh: -3.2; HTT cytoprotect: -0.8%; HTT aggregate: 20.0%; NPSR antag: -0.4%[46.1 µM]; PNC inhibitor: -26.1; IMPase Li cell: 12.6µM*

Results for CCOC(=O)C1=C(C)N=c2s/c(=C/c3ccccc3)c(=O)n2C1c1ccc(OC)c(OC)c1 (stereo not drawn) ?
IMPase cell inh: 5.7; HTT cytoprotect: -5.2%; HTT aggregate: 20.8%; NPSR antag: inconclusive; PNC inhibitor: 11.3; IMPase Li cell: 11.4%[38.3 µM]

What do the screens show for `CN(C)CCCN1C(=O)C(O)=C(C(=O)c2cc3ccccc3o2)C1c1ccccc1` (stereo not drawn)?
IMPase cell inh: inconclusive; HTT cytoprotect: -89.4%; HTT aggregate: 3.7%; NPSR antag: inconclusive; PNC inhibitor: 42.7; IMPase Li cell: 10µM*

What do the screens show for `CCC(C)(C(=O)NC1CCCC1)N(Cc1cccs1)C(C)=O` (stereo not drawn)?
IMPase cell inh: 10.4; HTT cytoprotect: 17.4%[10 µM]; HTT aggregate: 2.0%; NPSR antag: -23.4%[46.1 µM]; PNC inhibitor: -100.0*; IMPase Li cell: 5.4%

Results for COc1cccc(-c2nc(N(C)Cc3ccco3)c3ccccc3n2)c1 ?
HTT cytoprotect: -37.1%; IMPase Li cell: 19.2%

What do the screens show for `CC(=O)Cc1nsc(NC(=O)c2ccc(-c3cc(C(F)(F)F)ccc3Cl)o2)n1`?
IMPase cell inh: 0.1; HTT cytoprotect: -0.2%; HTT aggregate: 2µM*; NPSR antag: -19.3%[46.1 µM]; PNC inhibitor: 33.6; IMPase Li cell: 16.0%[38.3 µM]

What do the screens show for `CN(C)CCCNC(=O)c1ccc(Cl)c(S(=O)(=O)N(C)c2ccccc2)c1`?
IMPase cell inh: 1.0; HTT cytoprotect: 24.4%; HTT aggregate: -4.2%[9.22 µM]; NPSR antag: -1.5%[46.1 µM]; PNC inhibitor: -108.2*; IMPase Li cell: -3.4%[38.3 µM]

How did COc1ccccc1C(=O)COC(=O)c1ccc(N(C)C)cc1 do in these assays?
HTT cytoprotect: -33.6%; HTT aggregate: 20.5%; NPSR antag: -17.2%; IMPase Li cell: 11.9%

How did Cn1nc(C(F)(F)F)c(/C=N/OC(=O)c2ccccc2)c1Sc1ccc(Cl)cc1 do in these assays?
IMPase cell inh: 0.5; HTT cytoprotect: -8.0%; HTT aggregate: 14.1µM*; NPSR antag: inconclusive; PNC inhibitor: inconclusive; IMPase Li cell: 43.7%[38.3 µM]

Results for Cc1ccc(S(=O)(=O)NC(=O)Nn2c(C)nnc2C)cc1 ?
IMPase cell inh: 2.6; HTT cytoprotect: 0.5%; HTT aggregate: -4.4%; NPSR antag: -3.9%[46.1 µM]; PNC inhibitor: -80.4*; IMPase Li cell: 20.0%[38.3 µM]

How did COc1ccc(C(O)P(=O)(OC(C)C)OC(C)C)c(OC)c1 (stereo not drawn) do in these assays?
HTT cytoprotect: 0.5%[10 µM]; HTT aggregate: -11.9%[9.22 µM]; NPSR antag: -8.9%

How did Cc1cc(O)c2c(c1O)C(=O)c1c(O)cc(C)c(O)c1C2=O do in these assays?
HTT cytoprotect: inconclusive; IMPase Li cell: 7.8%

How did Cc1cccc(C)c1NC1=NC2(CCCCC2)N=C(N)N1 do in these assays?
IMPase cell inh: 7.7; HTT cytoprotect: 0.631µM*; NPSR antag: -12.2%[46.1 µM]; PNC inhibitor: 8.7; IMPase Li cell: 5.9%[38.3 µM]

What do the screens show for `O=C(CN1C(=O)CCS(=O)(=O)c2ccccc21)Nc1ccc2c(c1)OCCO2`?
IMPase cell inh: 1.2; HTT cytoprotect: 1.5%[10 µM]; HTT aggregate: 2.6%; NPSR antag: 3.6%[46.1 µM]; PNC inhibitor: -100.0*; IMPase Li cell: -0.4%

How did Cc1noc(C)c1C(=O)N1CCC2(CCCN(c3ccncc3)C2)CC1 do in these assays?
HTT cytoprotect: 2.1%; IMPase Li cell: 11.8%

How did Cc1ccccc1-c1ccc2ncnc(N(C)Cc3ccco3)c2c1 do in these assays?
HTT cytoprotect: 12.7%; IMPase Li cell: 20.3%

Results for CCN(CC(=O)N1CCN(C)CC1)S(=O)(=O)c1ccc(Cl)cc1 ?
IMPase cell inh: 3.0; HTT cytoprotect: 7.5%; HTT aggregate: inconclusive; NPSR antag: 1.2%[46.1 µM]; PNC inhibitor: -106.5*; IMPase Li cell: 8.1%[38.3 µM]

How did O=C(c1cc(N2C(=O)C3C4CCC(C4)C3C2=O)ccc1Cl)N1CCN(c2ccccc2F)CC1 (stereo not drawn) do in these assays?
IMPase cell inh: -0.9; HTT cytoprotect: -11.1%[10 µM]; HTT aggregate: -7.0%; NPSR antag: 3.3%; PNC inhibitor: -119.3*; IMPase Li cell: 9.5%

How did COC(=O)Cc1sc(-c2ccccn2)nc1-c1ccccc1 do in these assays?
HTT cytoprotect: 1µM*; HTT aggregate: -5.0%; NPSR antag: -17.3%; IMPase Li cell: 12.6%

How did COc1cccc(-c2nnc(NC(=O)c3ccc(S(=O)(=O)N4CCOCC4)cc3)o2)c1 do in these assays?
IMPase cell inh: inconclusive; HTT cytoprotect: -56.4%; HTT aggregate: 10µM*; NPSR antag: -15.6%[46.1 µM]; PNC inhibitor: 9.0; IMPase Li cell: 2.8%[38.3 µM]

How did COCCNC(=S)N=Nc1c(O)[nH]c2ccc([N+](=O)[O-])cc12 do in these assays?
HTT cytoprotect: 5.9%[10 µM]; HTT aggregate: 30.7%[9.22 µM]; NPSR antag: -12.2%

Results for CN(C(=O)CSc1nc2ccc(Br)cc2c(=O)n1Cc1ccco1)C1CCS(=O)(=O)C1 (stereo not drawn) ?
HTT cytoprotect: 6.5%[10 µM]; HTT aggregate: 0.9%[9.22 µM]; NPSR antag: 38.3%

What do the screens show for `Cn1cc(Cl)c(-c2n[nH]c(=S)n2-c2ccccc2)n1`?
HTT aggregate: 1.6%; NPSR antag: -29.5%; PNC inhibitor: 21.7; IMPase Li cell: 11.2µM*

How did CCc1ccc(C(=O)COC(=O)c2ccc(-c3nnc(-c4ccccc4)o3)cc2)cc1 do in these assays?
IMPase cell inh: 4.8; HTT cytoprotect: -3.6%; HTT aggregate: -4.6%; NPSR antag: -10.1%[46.1 µM]; PNC inhibitor: 81.2; IMPase Li cell: 3.55µM*

How did CCN(CCCNC(=O)COc1cc(=O)n(CC)c2ccccc12)c1ccccc1 do in these assays?
IMPase cell inh: 9.4; HTT cytoprotect: 4.8%[10 µM]; HTT aggregate: inconclusive; NPSR antag: 4.5%[46.1 µM]; PNC inhibitor: -100.0*; IMPase Li cell: 9.7%
